The record followed here is the supplement of paper PMC7556523.

The test system of the first experiment is Sporothrix brasiliensis CBS 133006. The experiment in a line: growth inhibition relative to untreated control; higher = more growth inhibition (more antifungal activity), active = 80 or more; extreme values may be limits of the assay. As to conditions: 1 µM; 48 h. Put shortly:
(§1)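 Yeast-form cells of the reference isolates (grown 7 days in brain heart infusion broth with 2% glucose at 36°C) were exposed at 1 x 10^5 CFU/ml to library compounds at a final 1 μM for 48 h at 35°C in 5% CO2. Growth was checked by visual inspection under an inverted light microscope and quantified by spectrophotometric readings. The value is percent growth inhibition relative to untreated control. Runs were in quadruplicate.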
In the case of `O=C1[C@@H](Oc2ccccc2)[C@@H](c2ccc(Cl)cc2)N1CCn1cnc2c(NCc3ccccc3)ncnc21`, the growth inhibition was 14% (inactive).

For `c1ccc(C[C@@H]2CN(c3nccc(Oc4ccc(-n5ccnc5)cc4)n3)CCN2)cc1`, the growth inhibition is 10.2% (inactive).

In the case of `c1cc(C2=NCCN2)cc(-c2cc(-c3ccc(C4=NCCN4)cc3)no2)c1`, the growth inhibition was 5.5% (inactive).

Turning to `O=C(NC1=NCCS1)c1sc2cc(F)ccc2c1Cl`, the growth inhibition was 0.75% (inactive).

As to `COc1ccc(Oc2ccc([C@@H](C)N(C)c3ncc4c(N)nc(N)nc4n3)cc2)cc1`, the growth inhibition was 5.75% (inactive).

Regarding `CC(=O)N(CCN(C(=O)c1ccc(F)cc1)c1ccccc1)c1ccccc1`, the growth inhibition is 13% (inactive).

`COc1ccc2nc(C)cc(OCC(=O)Nc3ccccc3OC)c2c1`: the growth inhibition is 6% (inactive).

With `CCN(CC)C(=O)N1CCN(C)CC1`, the growth inhibition is 4% (inactive).

In the case of `COc1ccc(Nc2ccccc2NC(=O)c2ccc(O)nc2)cc1`, the growth inhibition was 14.2% (inactive).

With `Clc1cccc(C(c2ccc(CN3CCNCC3)cc2)n2ccnc2)c1` (stereo unspecified), the growth inhibition was 3% (inactive).

As to `CCOC(=O)c1cc(-c2csc(Nc3c(C)cc(C)cc3C)n2)on1`, the growth inhibition is 10.5% (inactive).

Consider `Cc1nc2ccccn2c1C(=O)NCc1ccc(Cl)cc1`, for which the growth inhibition was 14% (inactive).

For the compound `CC1CCCN(C(=O)C(C)Nc2cc(Cl)ccc2N2CCOCC2)C1` (stereo unspecified), the growth inhibition is 11.5% (inactive).

As for `CC1(C)Cc2c(c(N3CCOCC3)nc3snc(Br)c23)CO1`, the growth inhibition was 4.5% (inactive).

Take `COc1ccc(OC)c(NCc2ccc3nc(N)nc(N)c3c2Cl)c1`: the growth inhibition was 93.8% (active).

As to `O=C(c1ccco1)N(CCCn1ccnc1)c1nc2c(Cl)cccc2s1`, the growth inhibition is 6% (inactive).

Turning to `O=C(C1CCN(c2cc(-n3cccc3)ncn2)CC1)N1CCc2ccccc2C1`, the growth inhibition was 6% (inactive).

As to `COC(=O)Nc1nc2cc(C(=O)c3ccccc3)ccc2[nH]1`, the growth inhibition was 3.75% (inactive).

As for `CC1COC2(CCN(c3nc(=O)c4cc(C(F)(F)F)cc([N+](=O)[O-])c4s3)CC2)O1` (stereo unspecified), the growth inhibition was 15% (inactive).

On to `Cc1ccc(NC(=O)CC2COc3ccccc3O2)cc1Cl` (stereo unspecified), for which the growth inhibition was 10% (inactive).

With `O=C(COc1cccc(F)c1)Nc1nc(-c2ccccn2)cs1`, the growth inhibition was 22.5% (inactive).

`O=C([C@@H](c1ccc(Cl)cc1)c1cccnc1)N1CCN(c2ccc(C(F)(F)F)cc2)CC1`: the growth inhibition is 25.2% (inactive).

On to `Cc1[nH]c2ccccc2c1C(c1cccs1)N1CCN(C)CC1` (stereo unspecified), for which the growth inhibition was 4.75% (inactive).

On to `Cc1ccc(S(=O)(=O)Nc2ccc(CN3CCN(C(=O)c4cccc(C#N)c4)CC3)cc2)cc1`, for which the growth inhibition was 2% (inactive).

As for `Cc1nn2c(O)c3c(nc2c1-c1ccc(F)cc1)CCCC3`, the growth inhibition is 7% (inactive).

In the case of `CN1CCC(c2cc(-c3ccncc3)c(-c3ccc(F)cc3)[nH]2)CC1`, the growth inhibition was 9% (inactive).

As to `O=C(NC1CC1)c1ccc(N2CCC(Cc3ccccc3)CC2)nc1`, the growth inhibition was 6.5% (inactive).

With `Cc1ccc2c(c1C)NC(=O)C21NN=C(c2ccccc2)S1` (stereo unspecified), the growth inhibition was 7.25% (inactive).

`COc1cccc(-n2nnnc2S(=O)(=O)Cc2ccccc2)c1`: the growth inhibition was 19% (inactive).

Regarding `Nc1ncnc2c1ncn2C[C@@H](O)[C@@H](O)C(=O)O`, the growth inhibition was 5% (inactive).

Consider `CCC(Sc1nc2ccccc2o1)C(=O)Nc1nnc(C)s1` (stereo unspecified), for which the growth inhibition was 16% (inactive).

In the case of `NCCN(C(=O)c1ccc(Cl)cc1Cl)c1ccc(OCc2ccc(Cl)cc2)cc1`, the growth inhibition was 9.75% (inactive).

In the case of `CCC(NC(=O)c1ccccc1NC(=O)c1ccc(C)cc1)C(=O)OC` (stereo unspecified), the growth inhibition is 10% (inactive).

As to `O=C(Nc1ccccc1)c1ccc(-c2cc3ccncc3cc2OC2CCNCC2)s1`, the growth inhibition is 8.75% (inactive).

As for `COc1ccc(S(=O)(=O)Nc2ccc(CN3CCN(C(=O)c4cccc(C#N)c4)CC3)cc2)cc1`, the growth inhibition is 4.25% (inactive).

For the compound `Cc1ccccc1C(=O)N1N=C(Nc2ccccc2)SC1(C)C`, the growth inhibition was 10.5% (inactive).

Take `O=C(Nc1ccc(F)c(-c2nc3cc(-c4ccccc4)cnc3[nH]2)c1)N1CCCC1`: the growth inhibition is 12.5% (inactive).

As to `CCCc1ccc(S(=O)(=O)Nc2ccc(CN3CCN(CC4CC4)CC3)cc2)cc1`, the growth inhibition is 25.5% (inactive).

A further experiment has as its system Sporothrix schenckii ATCC 32286. The description is as above. As to conditions: 1 µM; 48 h. In short, it runs like this:
as §1
Take `O=C1[C@@H](Oc2ccccc2)[C@@H](c2ccc(Cl)cc2)N1CCn1cnc2c(NCc3ccccc3)ncnc21`: the growth inhibition was 17.8% (inactive).

Take `c1ccc(C[C@@H]2CN(c3nccc(Oc4ccc(-n5ccnc5)cc4)n3)CCN2)cc1`: the growth inhibition is 9.5% (inactive).

As to `c1cc(C2=NCCN2)cc(-c2cc(-c3ccc(C4=NCCN4)cc3)no2)c1`, the growth inhibition is 0% (inactive).

Take `O=C(NC1=NCCS1)c1sc2cc(F)ccc2c1Cl`: the growth inhibition was 0% (inactive).

For the compound `COc1ccc(Oc2ccc([C@@H](C)N(C)c3ncc4c(N)nc(N)nc4n3)cc2)cc1`, the growth inhibition is 4.25% (inactive).

With `CC(=O)N(CCN(C(=O)c1ccc(F)cc1)c1ccccc1)c1ccccc1`, the growth inhibition is 0% (inactive).

In the case of `COc1ccc2nc(C)cc(OCC(=O)Nc3ccccc3OC)c2c1`, the growth inhibition is 0.75% (inactive).

Regarding `CCN(CC)C(=O)N1CCN(C)CC1`, the growth inhibition is 1% (inactive).

With `COc1ccc(Nc2ccccc2NC(=O)c2ccc(O)nc2)cc1`, the growth inhibition was 4.25% (inactive).

As for `Clc1cccc(C(c2ccc(CN3CCNCC3)cc2)n2ccnc2)c1` (stereo unspecified), the growth inhibition was 7% (inactive).

On to `CCOC(=O)c1cc(-c2csc(Nc3c(C)cc(C)cc3C)n2)on1`, for which the growth inhibition was 3.75% (inactive).

`Cc1nc2ccccn2c1C(=O)NCc1ccc(Cl)cc1`: the growth inhibition was 16% (inactive).

Regarding `CC1CCCN(C(=O)C(C)Nc2cc(Cl)ccc2N2CCOCC2)C1` (stereo unspecified), the growth inhibition was 0.5% (inactive).

Consider `CC1(C)Cc2c(c(N3CCOCC3)nc3snc(Br)c23)CO1`, for which the growth inhibition was 6.5% (inactive).

Regarding `COc1ccc(OC)c(NCc2ccc3nc(N)nc(N)c3c2Cl)c1`, the growth inhibition was 89.2% (active).

As to `O=C(c1ccco1)N(CCCn1ccnc1)c1nc2c(Cl)cccc2s1`, the growth inhibition is 10.2% (inactive).

For `O=C(C1CCN(c2cc(-n3cccc3)ncn2)CC1)N1CCc2ccccc2C1`, the growth inhibition is 10.2% (inactive).

For the compound `COC(=O)Nc1nc2cc(C(=O)c3ccccc3)ccc2[nH]1`, the growth inhibition was 16% (inactive).

Regarding `CC1COC2(CCN(c3nc(=O)c4cc(C(F)(F)F)cc([N+](=O)[O-])c4s3)CC2)O1` (stereo unspecified), the growth inhibition is 1.5% (inactive).

With `Cc1ccc(NC(=O)CC2COc3ccccc3O2)cc1Cl` (stereo unspecified), the growth inhibition is 0% (inactive).

For the compound `O=C(COc1cccc(F)c1)Nc1nc(-c2ccccn2)cs1`, the growth inhibition is 8.75% (inactive).

As to `O=C([C@@H](c1ccc(Cl)cc1)c1cccnc1)N1CCN(c2ccc(C(F)(F)F)cc2)CC1`, the growth inhibition was 2% (inactive).

For `Cc1[nH]c2ccccc2c1C(c1cccs1)N1CCN(C)CC1` (stereo unspecified), the growth inhibition is 15.2% (inactive).

`Cc1ccc(S(=O)(=O)Nc2ccc(CN3CCN(C(=O)c4cccc(C#N)c4)CC3)cc2)cc1`: the growth inhibition was 0.5% (inactive).

With `Cc1nn2c(O)c3c(nc2c1-c1ccc(F)cc1)CCCC3`, the growth inhibition was 6.5% (inactive).

For the compound `CN1CCC(c2cc(-c3ccncc3)c(-c3ccc(F)cc3)[nH]2)CC1`, the growth inhibition was 10% (inactive).

In the case of `O=C(NC1CC1)c1ccc(N2CCC(Cc3ccccc3)CC2)nc1`, the growth inhibition was 19.8% (inactive).

Regarding `Cc1ccc2c(c1C)NC(=O)C21NN=C(c2ccccc2)S1` (stereo unspecified), the growth inhibition was 4.5% (inactive).

In the case of `COc1cccc(-n2nnnc2S(=O)(=O)Cc2ccccc2)c1`, the growth inhibition is 6% (inactive).

As for `Nc1ncnc2c1ncn2C[C@@H](O)[C@@H](O)C(=O)O`, the growth inhibition is 11.8% (inactive).

In the case of `CCC(Sc1nc2ccccc2o1)C(=O)Nc1nnc(C)s1` (stereo unspecified), the growth inhibition was 3.25% (inactive).

For the compound `NCCN(C(=O)c1ccc(Cl)cc1Cl)c1ccc(OCc2ccc(Cl)cc2)cc1`, the growth inhibition was 7% (inactive).

As for `CCC(NC(=O)c1ccccc1NC(=O)c1ccc(C)cc1)C(=O)OC` (stereo unspecified), the growth inhibition was 5.75% (inactive).

As for `O=C(Nc1ccccc1)c1ccc(-c2cc3ccncc3cc2OC2CCNCC2)s1`, the growth inhibition is 11% (inactive).

For `COc1ccc(S(=O)(=O)Nc2ccc(CN3CCN(C(=O)c4cccc(C#N)c4)CC3)cc2)cc1`, the growth inhibition is 7.75% (inactive).

As to `Cc1ccccc1C(=O)N1N=C(Nc2ccccc2)SC1(C)C`, the growth inhibition is 16% (inactive).

Regarding `O=C(Nc1ccc(F)c(-c2nc3cc(-c4ccccc4)cnc3[nH]2)c1)N1CCCC1`, the growth inhibition was 7.75% (inactive).

As to `CCCc1ccc(S(=O)(=O)Nc2ccc(CN3CCN(CC4CC4)CC3)cc2)cc1`, the growth inhibition is 2.25% (inactive).
